Measured values: PubChem BioAssay AID1362 (SRMLSC, 2008)
In all, about 190,000 compounds went through this assay and about 4,000 (2.1%) were called active. Cut-off read from the data, not from the text of the source: active = inhibition above about 58%; inactive = the rest, inconclusive results apart; tested in S. cerevisiae. The full list was thinned out, with actives kept by preference.

Assay: growth inhibition of WT strain, primary screen, mitochondrial fusion inhibitor project, WT and mutant strains, chemical genetic (AID 1362)
Details: mitochondrial fusion phenotypic screen, at 10 µM
[1] = WT strain, growth inhibition, stronger effect = higher value

Row | SMILES | inhibition [1] | inhibition (mutant strain inhibition)
1 | Cc1cc(C(F)F)n2nc(C(=O)Nc3ccc(S(=O)(=O)NC45CC6CC(CC(C6)C4)C5)cc3)nc2n1 | -1.63% (inactive) | -19.6%
2 | CC(C)Cn1c(N)c(C(=O)NCc2cccs2)c2nc3ccccc3nc21 | 3.94% (inactive) | 7%
3 | O=C(CCN1C(=O)c2ccccc2C1=O)Nc1ccncc1 | 2.36% (inactive) | -2.76%
4 | COC(=O)c1sccc1NC(=O)c1csc2c1CCCC2 | 71.3% (active) | 48.8%
5 | CCC(C)c1ccc(NC(=S)NCc2ccccn2)cc1 (configuration not stated) | 71% (active) | 62.6%
6 | Cc1nn(Cc2ccccc2)c(C)c1C(=O)NCCN1C(=O)S/C(=C\c2ccc(F)cc2)C1=O | 0.77% (inactive) | 0.61%
7 | O=C(NCc1nnc(SCC(=O)N2CCCc3ccccc32)o1)c1ccccc1F | 1.27% (inactive) | -4.18%
8 | CCc1ccc(OCC(=O)OCC(=O)c2c(N)n(C)c(=O)n(C)c2=O)cc1 | -10.7% (inactive) | -9.86%
9 | COc1cc(CNCCN(C)C)ccc1OCc1c(F)cccc1Cl | -7.23% (inactive) | 10.9%
10 | CN(C)CC(O)COc1ccc(C(C)(C)c2ccc(OCC(O)CN(C)C)cc2)cc1 (configuration not stated) | -19.2% (inactive) | -3.67%
11 | O=C(CN1CCCCC1)Nc1ccccc1Cl | -11.8% (inactive) | 3.7%
12 | COc1ccc(CN2CCCC(C(=O)c3ccc(Cl)cc3)C2)cc1Cn1cncn1 (configuration not stated) | -19.6% (inactive) | -4.89%
13 | CCCn1c(=S)[nH]c2ccc(C(F)(F)F)cc21 | 2.77% (inactive) | 12.1%
14 | CCOc1cccc(/C=N/N2C(=O)CSC2=S)c1O | -2% (inactive) | 11.3%
15 | CC(C)c1ccc(OCC(O)Cn2cnc3ccccc32)cc1 (configuration not stated) | 95.7% (active) | 0.12%
16 | Cc1cc(=O)oc(C)c1C(=O)NCc1ccc(F)cc1 | -0.25% (inactive) | 16.4%
17 | CCN(CC)CCOC(=O)c1ccc(NC(=O)CNC(=O)c2ccccc2)cc1 | 19.4% (inactive) | 15.8%
18 | COCCNc1nc(-n2nc(C)cc2C)nc2sc3c(c12)CCCC3 | 18.8% (inactive) | 0%
19 | CC(NCc1nc2ccccc2n1C)C12CC3CC(CC(C3)C1)C2 (configuration not stated) | 30.5% (inactive) | 16.6%
20 | Cc1ccc(SCCC(=O)Nc2cc(C)on2)cc1 | 10.3% (inactive) | -8.98%
21 | CCOC(=O)C1(C)NC(c2ccco2)C2C(=O)N(c3ccccc3)C(=O)C21 (configuration not stated) | -2.53% (inactive) | -16.9%
22 | c1ccc(CC2CCN(c3nc4ccccc4n4cnnc34)CC2)cc1 | 55.9% (inactive) | 25.1%

Row | SMILES | inhibition [1] | inhibition (mutant strain inhibition)
23 | O=S(=O)(O)c1nc2ccccc2n1Cc1ccc(Cl)cc1Cl | 18.7% (inactive) | 26%
24 | Cc1nnc(SCc2cccc(Cl)c2)n(N)c1=O | -3.17% (inactive) | -5.61%
25 | COc1ccc(-c2nn(-c3ccccc3)cc2/C=N/Nc2ccccn2)cc1OC | 60.2% (active) | 31.9%
26 | CCCCCCCCc1c(O)nc(-n2[nH]c(C)c(CCO)c2=O)[nH]c1=O | -1.35% (inactive) | -2.06%
27 | Cc1noc(COc2ccccc2OCc2onc(C)c2Cl)c1Cl | 64% (active) | 31.8%
28 | NS(=O)(=O)c1ccc(CCNC(=O)c2ccc([N+](=O)[O-])cc2[N+](=O)[O-])cc1 | -6.04% (inactive) | -5.86%
29 | Cc1ccccc1NC(=O)c1ccccc1 | -1% (inactive) | -29.4%
30 | CCOc1ccc2c(c1)C(c1ccc(C)cc1)=NNC(c1ccc(C)cc1)=N2 | 45.3% (inactive) | 35.7%
31 | CCNC(=S)NNC(=O)C1CCN(Cc2ccccc2)CC1 | 2.38% (inactive) | -10.7%
32 | CCOc1cc(N2CCOCC2)c(OCC)cc1NC(=O)c1cc(C)nc2ccccc12 | -14.2% (inactive) | -29.4%
33 | CC(C)CN1CCNC(=O)C1CC(=O)N(C)CC1CCOCC1 (configuration not stated) | -4.62% (inactive) | -8.09%
34 | Cc1ccc(OCc2n[nH]c(=S)n2-c2ccccc2)cc1 | 11.4% (inactive) | 20.6%
35 | Cc1ccsc1C(=O)N/N=C/c1ccc([N+](=O)[O-])cc1 | -11.5% (inactive) | -7.32%
36 | O=C(CC1C(=O)NCCN1Cc1ccc(-c2ccccc2)cc1)NCC1CCOCC1 (configuration not stated) | -14.8% (inactive) | -10.2%
37 | COc1ccc(NC(=O)c2ccccc2CC[N+](=O)[O-])cc1 | 1.85% (inactive) | 1.42%
38 | CCCS(=O)(=O)N1CCC(CCOc2ccccc2)(C(=O)OCC)CC1 | 5.25% (inactive) | -7.89%
39 | COc1cccc(N2CCN(C(=O)Nc3ccc4c(c3)NC(=O)CO4)CC2)c1 | 43.7% (inactive) | 41.7%
40 | Clc1ccc(CSc2nnc(/C=C/c3ccccc3)o2)c(Cl)c1 | 38% (inactive) | 26.7%
41 | COC(=O)Cc1ccc(Oc2ncc(C(F)(F)F)cc2Cl)cc1 | 13.6% (inactive) | 17.5%
42 | COC(=O)Cc1ccc(N(Cc2ccccc2F)S(=O)(=O)c2ccc(Br)cc2)cc1 | 69.7% (active) | 64.6%
43 | O=C(OCC(=O)N1CCOCC1)c1ccc(N2CCOCC2)c([N+](=O)[O-])c1 | -7.83% (inactive) | -1.16%
44 | COC(=O)Cc1ccc(NC(=S)NCc2ccco2)cc1 | 6.76% (inactive) | 3.2%

Row | SMILES | inhibition [1] | inhibition (mutant strain inhibition)
45 | Cc1cccc(NC(=S)Nc2ccc(Br)cc2)c1 | -2.23% (inactive) | -3.76%
46 | CCOc1ccc(NC(=O)CCC(=O)n2nc(C)cc2C)cc1 | -6.72% (inactive) | -6.56%
47 | CC(C)(C)Oc1ncc(Br)c(OC(C)(C)C)n1 | 18.5% (inactive) | 15.1%
48 | Cc1ccc(C)c(NC(=S)NNC(=S)Nc2ccc(C(C)C)cc2)c1 | 71.3% (active) | 24.5%
49 | Cc1ccc(OCc2n[nH]c(=S)n2-c2ccc(C)cc2)cc1 | 69.9% (active) | 60.1%
50 | Cc1ccc2nc(-c3ccccc3)cc(C(=O)O)c2c1 | 3.84% (inactive) | 0.25%
51 | CCOC(=O)N/N=C/c1cn(Cc2ccccc2Cl)c2ccccc12 | -3.34% (inactive) | -14.2%
52 | CC(C)(CNCC(O)c1ccccc1)N1CCOCC1 (configuration not stated) | 64% (active) | 5.08%
53 | CCCc1cc(-c2n[nH]c(=S)n2CC)c2ccccc2n1 | -17.6% (inactive) | -14.6%
54 | CCCn1c(C(O)c2ccc(OCC)cc2)nc2ccccc21 (configuration not stated) | 16.9% (inactive) | 18.6%
55 | COCCN(C(=O)c1ccco1)c1nnc(-c2ccc(OC)cc2)s1 | -4.3% (inactive) | -8.85%
56 | Clc1ccc(C2=CSC3=Nc4cccc5cccc(c45)N23)cc1 | 61% (active) | 25.3%
57 | Cc1cc(=O)[nH]c(SCC(N)=O)c1C#N | 59.8% (active) | -65.4%
58 | O=C(NCc1ccccc1Cl)C1CCCO1 (configuration not stated) | -11.3% (inactive) | 7.12%
59 | COc1cc(/C=N/Nc2ccc(C)cc2)cc(Br)c1O | 15.8% (inactive) | 37.7%
60 | FC(F)(F)c1cc(-c2ccco2)nc(N2CCOCC2)n1 | 7.84% (inactive) | 9.26%
61 | O=C(NCCCN1CCOCC1)c1ccccc1NS(=O)(=O)c1ccc(F)cc1 | -8.48% (inactive) | 6.56%
62 | O=C1OC(OC(=O)c2ccccc2Br)C(N2CCOCC2)=C1Cl (configuration not stated) | -3.78% (inactive) | 5.3%
63 | Cn1c(SCC(=O)Nc2ccc(Br)cc2F)nnc1-c1ccco1 | -5.72% (inactive) | -9.59%
64 | CO/N=C/c1cn(-c2ccc(Cl)cc2)nn1 | -5.72% (inactive) | -2.58%
65 | CCOC(=O)c1c(CN(C)C)n(-c2ccccc2)c2cc(Br)c(O)cc12 | 9.54% (inactive) | 7.76%
66 | Cc1ccc(COc2ccc(/C=N/NC(=O)CN3CCCCC3)cc2)cc1 | 0.04% (inactive) | -4.75%

Row | SMILES | inhibition [1] | inhibition (mutant strain inhibition)
67 | C/C(=C\C(=O)c1ccccc1)Nc1cccc(O)c1 | 85.2% (active) | 17.2%
68 | CCOC(=O)c1cccc(NC(=O)CCOc2ccccc2)c1 | 3.69% (inactive) | 2.18%
69 | CS(=O)(=O)N(CC(=O)N1CCN(Cc2ccc3c(c2)OCO3)CC1)c1ccc2c(c1)OCO2 | -12% (inactive) | -4.62%
70 | COc1cc(Cl)c(C)cc1NC(=O)CSc1nnc(-c2cccnc2)n1Cc1ccco1 | 2.54% (inactive) | 2.3%
71 | FC(F)(F)c1cc(-c2ccco2)nc(NCc2ccc(Cl)cc2)n1 | 76.9% (active) | 17.2%
72 | CC(C)(C)c1ccc(Oc2ccc(N)cc2)cc1 | 54.8% (inactive) | 38%
73 | CCCOc1ccc(C(=O)NCCc2ccccc2)cc1 | -6.25% (inactive) | -16.2%
74 | Cc1ccc(C(=O)N2CCCC(c3ccccc3)=N2)cc1 | 10.8% (inactive) | 2.44%
75 | CN(C)CCN=c1cc(-c2ccccc2)oc2ccc(Cl)cc12 | 10.8% (inactive) | 15.6%
76 | COc1ccc(CCc2nnc(CCC(=O)NCc3cnn(-c4ccccc4C)c3)o2)cc1 | 12.2% (inactive) | 7.75%
77 | Cc1ccc(Cl)cc1NC(=S)N(CCN(C)C)Cc1cccs1 | 3.98% (inactive) | 13.3%
78 | NS(=O)(=O)c1ccc(NC(=S)NC(=O)c2cccnc2)cc1 | -6.97% (inactive) | -10.8%
79 | COc1ccc(N2CCN(c3ccc([N+](=O)[O-])nc3)CC2)cc1 | 15.8% (inactive) | 8.11%
80 | Cc1csc(Nc2ccc(Cl)cc2)[n+]1-c1ccc(Cl)cc1 | 78.4% (active) | 70%
81 | COc1ccc(-c2cc(C3CCN(c4ncccc4[N+](=O)[O-])CC3)[nH]n2)cc1 | 72.2% (active) | 40.6%
82 | CC(C)c1ccc(Nc2nnc(SCC(=O)c3nnc(-c4ccccc4)o3)s2)cc1 | 70.5% (active) | 55.7%
83 | O=C(c1ccc(Cl)c([N+](=O)[O-])c1)N1CCN(c2ccccc2)CC1 | 65.8% (inactive) | 70.4%
84 | CCN1CN(Cc2ccccc2)CNC1=S | 1.7% (inactive) | 0.04%
85 | Cc1ccccc1C(=O)OC1OC(=O)C(Cl)=C1Nc1ccccc1 (configuration not stated) | 31% (inactive) | 3.24%
86 | Cc1ccc(C2=Nc3c(ccc4ccccc34)C(c3ccncc3)=NN2)cc1 | 67.9% (active) | 45.6%
